The results in this text go back to PubChem BioAssay AID1069 (NMMLSC, 2008).

Activity calls are given as the source filed them.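 How the source made its calls: active means high combined rank on largest and smallest cell-count-weighted shift across three tests, rank score above 45, floors 50 and 25 (some results past the limit were not filed as active); inactive means the rest.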

The nature of this assay: activators of LNCaP cell differentiation, retest, confirmation, side scatter shift, flow cytometry (AID 1069).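 Further: LNCaP human prostate cancer cells in low-serum medium with charcoal-stripped FBS; percent of cells with raised granularity gated so DMSO controls show 10%.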 The following applies: 4 d, stronger effect = higher value.

As to `COc1ccc(Cl)cc1N1CCN(CCNC(=O)Nc2ccccc2C)CC1`, the side scatter shift (at 100 µM) is 16.7% (inactive) and the side scatter shift (side scatter shift, at 10 µM) was 3.25%.

`COc1ccc(-c2cc3c(=O)n(CC(=O)NC4CCN(Cc5ccccc5)CC4)ncn3n2)cc1`: the side scatter shift is 36.1% (inactive) (at 100 µM) and 5.5% (side scatter shift, at 10 µM).

Regarding `CCc1nn(C(C)C(=O)N2CCc3ccccc3C2)c(=O)c2cc3occc3n12` (configuration not stated), the side scatter shift runs as follows: (at 100 µM) 5.5% (inactive); (side scatter shift, at 10 µM) 2.8%.

Take `O=C(NCCc1c[nH]c2ccccc12)C(F)(F)C(F)F`: the side scatter shift reads like this: (at 100 µM) 9% (inactive); (side scatter shift, at 10 µM) 5.05%.

As to `COc1ccc(-n2nnnc2SCC(=O)c2ccc(O)c(O)c2)cc1`, the side scatter shift was 0% (inactive) (at 100 µM) and 2.75% (side scatter shift, at 10 µM).

In the case of `COc1ccc(N2CCN(CCCNC(=O)c3cc4sccc4n3C)CC2)cc1`, the side scatter shift is 51.6% (active) (at 100 µM) and 6.5% (side scatter shift, at 10 µM).

Consider `COc1ccc2nc3oc(C(=O)NCc4cccs4)cc3cc2c1`, for which the side scatter shift is 3.9% (inactive) (at 100 µM) and 3.9% (side scatter shift, at 10 µM).

With `Cc1ccc2c(c1)c1c(n2CC(O)Cn2c(C)nc3ccccc32)/C(=N\O)CCC1` (configuration not stated), the side scatter shift is 18.8% (inactive) (at 100 µM) and 10.1% (side scatter shift, at 10 µM).

Consider `Cc1cc(=O)oc(C)c1C(=O)NCCCN1CCN(c2ccccc2F)CC1`, for which the side scatter shift (at 100 µM) was 32.8% (inactive) and the side scatter shift (side scatter shift, at 10 µM) was determined as 2.1%.

For `CCOC(=O)N1CCC(NC(=O)c2cc3c(-c4ccc(Cl)cc4)nn(C)c3s2)CC1`, the side scatter shift reads like this: (at 100 µM) 22.5% (inactive); (side scatter shift, at 10 µM) 6.9%.

Regarding `O=C(Cn1ccc2ccccc2c1=O)NCCC(=O)N1CCN(c2cccc(C(F)(F)F)c2)CC1`, the side scatter shift was 5.2% (inactive) (at 100 µM) and 2.4% (side scatter shift, at 10 µM).

For `Cc1ccccc1-c1nc(CN2CCCC(C(=O)NCCCN3CCOCC3)C2)c(C)o1` (configuration not stated), the side scatter shift is, setting by setting: (at 100 µM) 72.4% (active); (side scatter shift, at 10 µM) 12.8%.

As for `CCOC(=O)N1CCC(=C2c3ccc(Cl)cc3CCc3cccnc32)CC1`, the side scatter shift is 28.6% (inactive) (at 100 µM) and 6.25% (side scatter shift, at 10 µM).

`O=C(c1ccc(COCC(F)(F)F)o1)N1CCCCCC1`: the side scatter shift reads like this: (at 100 µM) 16.9% (inactive); (side scatter shift, at 10 µM) 4.95%.

Turning to `CCN1CCN(C(=O)C2CCN(Cc3nc(-c4cccc(Cl)c4)oc3C)CC2)CC1`, the side scatter shift (at 100 µM) is 16.7% (inactive) and the side scatter shift (side scatter shift, at 10 µM) was found to be 19.1%.

With `N=c1n(CCO)c2ccccc2n1CCOc1ccc(Cl)cc1Cl`, the side scatter shift (at 100 µM) is 22.2% (inactive) and the side scatter shift (side scatter shift, at 10 µM) is 8.75%.

With `CCN(CCCNS(=O)(=O)c1ccc2c(c1)oc(=O)n2C)c1cccc(C)c1`, the side scatter shift was 22.2% (inactive) (at 100 µM) and 4.85% (side scatter shift, at 10 µM).

In the case of `O=C(CCNC(=O)Cn1ccc2ccccc2c1=O)NCCCN1CCN(c2ccc(F)cc2)CC1`, the side scatter shift by setting is: (at 100 µM) 21.8% (inactive); (side scatter shift, at 10 µM) 7.25%.

Turning to `COc1ccc(Cc2nc(-c3ccc(-n4cccc4)cc3)no2)cc1OC`, the side scatter shift (at 100 µM) was 23.5% (inactive) and the side scatter shift (side scatter shift, at 10 µM) came to 15.8%.

On to `CC1CCCCN1CCNC(=O)c1cc2c(-c3ccccc3F)nn(C)c2s1` (configuration not stated), for which the side scatter shift is, setting by setting: (at 100 µM) 42.4% (inactive); (side scatter shift, at 10 µM) 19.9%.

Take `Cn1nc(-c2ccc(Cl)cc2)c2cc(C(=O)NCCCN3CCCC3)sc21`: the side scatter shift is 31.6% (active) (at 100 µM) and 66.5% (side scatter shift, at 10 µM).

Regarding `COC(=O)c1ccc2c(=O)n(Cc3ccco3)c(SCC(=O)Nc3ccc(C)c(Cl)c3)nc2c1`, the side scatter shift reads like this: (at 100 µM) 21% (inactive); (side scatter shift, at 10 µM) 10.6%.

On to `CCc1ccc(NC(=O)NCCN2CCc3ccccc3C2)cc1`, for which the side scatter shift reads like this: (at 100 µM) 0% (inactive); (side scatter shift, at 10 µM) 8.75%.

For `CCS(=O)(=O)N1CCC(C(=O)NCCCN2CCN(c3ccccc3F)CC2)CC1`, the side scatter shift (at 100 µM) was 13.3% (inactive) and the side scatter shift (side scatter shift, at 10 µM) turned out to be 12.6%.

On to `Cc1oc(-c2ccc(Cl)cc2)nc1CN1CCCC(C(=O)NCCCN2CCOCC2)C1` (configuration not stated), for which the side scatter shift by setting is: (at 100 µM) 42.9% (inactive); (side scatter shift, at 10 µM) 16.6%.

Take `CCOc1ccc(NC(=O)COc2nsnc2N2CCCCC2)cc1`: the side scatter shift (at 100 µM) is 8.7% (inactive) and the side scatter shift (side scatter shift, at 10 µM) came to 6.35%.

For the molecule `Cc1nn(Cc2ccc(F)cc2)c(C)c1NC(=O)c1cc(-c2ccc3c(c2)OCO3)on1`, the side scatter shift reads like this: (at 100 µM) 4.8% (inactive); (side scatter shift, at 10 µM) 1.1%.

As for `Cc1cc(O)c(-c2cc(C(=O)Nc3ccc(S(=O)(=O)N4CCOCC4)cc3)[nH]n2)cc1C`, the side scatter shift is 5.6% (inactive) (at 100 µM) and 9.8% (side scatter shift, at 10 µM).

Regarding `Cc1cccc(-c2nc(CN3CCCC(C(=O)NC4CCC(C)CC4)C3)c(C)o2)c1` (configuration not stated), the side scatter shift by setting is: (at 100 µM) 40% (inactive); (side scatter shift, at 10 µM) 5.9%.

For the molecule `COc1ccc(S(=O)(=O)CCC(=O)O)cc1`, the side scatter shift by setting is: (at 100 µM) 16.3% (inactive); (side scatter shift, at 10 µM) 7.3%.

Turning to `COc1ccc(-c2cc(C(F)(F)F)nc(N3CCN(c4ccc(F)cc4)CC3)n2)cc1OC`, the side scatter shift is 22.3% (inactive) (at 100 µM) and 3.05% (side scatter shift, at 10 µM).

Turning to `C=CCn1cc(C(=O)N2CCN(C)CC2)c(=O)c2cc(S(=O)(=O)N3CCCC3)ccc21`, the side scatter shift (at 100 µM) is 8.9% (inactive) and the side scatter shift (side scatter shift, at 10 µM) came to 1.6%.

For `CN(C)c1ccc(-c2nn3c(-c4ccc(Cl)cc4Cl)nnc3s2)cc1`, the side scatter shift was 50% (inactive) (at 100 µM) and 4.15% (side scatter shift, at 10 µM).

For the molecule `Cc1ccccc1-c1nc(CN2CCC(C(=O)NCCCN3CCCC3)CC2)c(C)o1`, the side scatter shift reads like this: (at 100 µM) 40% (inactive); (side scatter shift, at 10 µM) 19.4%.

As for `CCN1C(=O)OC2(CCCCC2)C1(C)O` (configuration not stated), the side scatter shift (at 100 µM) was 10.4% (inactive) and the side scatter shift (side scatter shift, at 10 µM) was found to be 12.7%.

With `CCN(CC)CCCNC(=O)c1cc2c(-c3ccc(Cl)cc3)nn(C)c2s1`, the side scatter shift reads like this: (at 100 µM) 61.5% (active); (side scatter shift, at 10 µM) 81.5%.
